# Where “and” joins values, the source holds several entries; their conditions need not be identical. Equal entries are not always repeated. Results filed as inconclusive are left out. Where a call stands in place of a potency, no number is given. Some structures have more than one record in an assay (separate samples or runs), and their calls can disagree. Calls of active or inactive are those of the source. Calls come from the whole dose curve; as a rule, active = well fitted curve in the direction sought with a large enough effect; inconclusive = small, poorly fitted or top-dose-only effect, or another doubt; inactive = no such curve, though single readings can be large; an effect the other way counts as inactive or inconclusive.
# Tests used:
# [1] = Identifying Small Molecule Inhibitors of Pancreatic Cancer Stem Cells (A2780, Spheroid) (AID 1259357); conditions: Potency: A2780 spheroid viability; note: potency is the fitted concentration of half-maximal effect;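 note: spheroids pre-formed over 14 days in stem cell medium on hydrogel; compound exposure lasted 48 h before the ATP luminescence read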
# Method in brief: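 After a 4 h attachment period, compounds were pinned into wells and cultures held 48 h under standard incubator conditions. Viability was then measured as CellTiter-Glo luminescence following 10 min at room temperature.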
# [2] = Identifying Small Molecule Inhibitors of Pancreatic Cancer Stem Cells (Panc1, Adherent) (AID 1259362); conditions: Potency: viability; note: potency is the fitted concentration of half-maximal effect
# Method in brief: (§1)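 Spheroids grown 14 days in stem cell media on hydrogel-coated nonadherent plates; 2D lines seeded directly. Compounds added after 4 h attachment, 48 h at 37C, 5% CO2; CellTiter-Glo luminescence normalized to DMSO (no inhibition) and no-cell wells (full inhibition).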
# [3] = P-glycoprotein substrates identified in KB-8-5-11 adenocarcinoma cell line, qHTS therapeutic library screen (AID 1346987); note: nearly all actives have a fitted effect of over 65% in size; note: potency is the fitted concentration of half-maximal effect
# Method in brief: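 KB-8-5-11, a colchicine-selected P-gp-overexpressing KB-3-1 subline, was grown without colchicine for the assay. Cells were seeded at 500 cells/well, dosed in concentration-response and incubated 72 h at 37 degree C, 5% CO2. Viability was read by CellTiter-Glo luminescence.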
# [4] = Identifying Small Molecule Inhibitors of Pancreatic Cancer Stem Cells (SN12C, Adherent) (AID 1259358);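 note: cell survival measured after 48 h of compound exposure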; note: potency is the fitted concentration of half-maximal effect
# Method in brief: as §1
# [5] = qHTS assay to identify small molecule inhibitors of chordoma cells - UCH-2 (AID 1259356); note: series mostly up to about 46 µM
# [6] = Identifying Small Molecule Inhibitors of Pancreatic Cancer Stem Cells (Panc1, Spheroid) (AID 1259359); conditions: Panc1 spheroid cancer stem cell viability;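 note: potency is the fitted concentration of half-maximal effect; compound exposure lasted 48 h before reading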
# Method in brief: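 Spheroids grown 14 days in stem cell media on nonadherent hydrogel before screening; cells attached 4 h, then compound exposure 48 h at 37C, 5% CO2. CellTiter-Glo luminescence normalized to DMSO (no inhibition) and no-cell wells (full inhibition).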
# [7] = Identifying Small Molecule Inhibitors of Pancreatic Cancer Stem Cells (A278, Adherent) (AID 1259361);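 note: viability read after 48 h compound exposure; nearly all actives have a fitted effect of over 35% in size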
# Method in brief: as §1
# [8] = P-glycoprotein substrates identified in KB-3-1 adenocarcinoma cell line, qHTS therapeutic library screen (AID 1346986); note: nearly all actives have a fitted effect of over 60% in size;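 note: potency is the fitted concentration of half-maximal effect; potency is for cytotoxicity meaning loss of cell viability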
# Method in brief: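 KB-3-1 parental and colchicine-selected P-gp-overexpressing KB-8-5-11 cells (colchicine omitted during assay), 500 cells/well, dosed in dose-response for 72 h at 37 °C; CellTiter-Glo luminescence. Cytotoxic: curve class -1.1 to -2.4, max response >50%, AC50 < 10 uM.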
smiles,measurement,setting,value
O=C(Nc1ccccc1-c1cn2c(CN3CCNCC3)csc2n1)c1cnc2ccccc2n1,Potency,[1],inactive
same,Potency,[2],inactive
same,Potency,[3],26.4 µM (active)
O=C(N[C@@H](c1ccccc1)[C@@H]1CCCCN1)c1cccc(C(F)(F)F)c1Cl,Potency,[4],inactive
same,Potency,[3],inactive
CC1(C)O[C@H]2C[C@@H]3[C@H]4CCC5=CC(=O)C=C[C@]5(C)[C@@]4(F)[C@@H](O)C[C@]3(C)[C@]2(C(=O)CO)O1,outcome,[5],inactive
same,Potency,[3],inactive
O=C(O)CCC1CCC(c2cc(F)ccc2F)(S(=O)(=O)c2ccc(Cl)cc2)CC1 (centres undefined),Potency,[4],inactive
same,Potency,[6],3.32 µM (active)
same,IC50 (viability decrease),[7],inactive
same,Potency,[2],inactive
same,Potency,[8],inactive
same,Potency,[3],inactive
CC(C)(C)C(=O)Oc1ccc2c(c1)nc(NC(=O)c1cccc([N+](=O)[O-])c1)n2CCCO,Potency,[1],inactive
same,Potency,[4],inactive
same,IC50 (viability decrease),[7],18.7 µM (active)
same,Potency,[2],inactive
CCOC(CN1C(=O)[C@](CC(=O)Nc2ccc(C)cc2)(NC(=O)Nc2ccc(C)cc2)c2ccccc21)OCC,Potency,[1],5.9 nM (active)
same,Potency,[4],23.5 µM (active)
COc1cc(Nc2ncc(F)c(Nc3ccc4c(n3)NC(=O)C(C)(C)O4)n2)cc(OC)c1OC,Potency,[1],inactive
same,Potency,[3],2.59 µM (active) and 18.4 µM (active) and inactive
CS(=O)c1ccc(-c2nc(-c3ccc(F)cc3)c(-c3ccncc3)[nH]2)cc1 (centres undefined),Potency,[4],inactive
same,IC50 (viability decrease),[7],inactive
same,Potency,[8],inactive
same,Potency,[3],inactive
O=c1cc(N2CCOCC2)oc2c(-c3cccc4c3sc3ccccc34)cccc12,Potency,[1],26400 nM (active)
same,IC50 (viability decrease),[7],18.7 µM (active)
same,Potency,[2],23.5 µM (active)
same,Potency,[8],inactive
same,Potency,[3],inactive
COc1ncc(-c2ccc3nccc(-c4ccnnc4)c3c2)cc1NS(=O)(=O)c1ccc(F)cc1F,Potency,[1],132 nM (active)
same,Potency,[4],inactive
same,Potency,[6],0.0074 µM (active)
same,IC50 (viability decrease),[7],0.118 µM (active)
same,Potency,[3],2.96 µM (active) and 29.1 nM (active)
CC(C)(C)COc1ccc(-n2cc(C(=O)O)cn2)cc1C#N,Potency,[1],inactive
same,Potency,[4],inactive
same,IC50 (viability decrease),[7],inactive
same,Potency,[3],inactive
CC(C)(C)c1ccc(C(O)CCCN2CCC(C(O)(c3ccccc3)c3ccccc3)CC2)cc1 (centres undefined),outcome,[5],inactive
same,Potency,[3],13 µM (active) and 18.4 µM (active)
CC1(C)Cc2c(sc(NC(=S)NC(=O)c3ccccc3)c2C(=O)O)CO1,Potency,[8],inactive
same,Potency,[3],inactive
CC(=O)O[C@]1(C(C)=O)CC[C@@H]2[C@@H]3C[C@H](C)C4=CC(=O)CC[C@]4(C)[C@H]3CC[C@@]21C,Potency,[8],inactive
same,Potency,[3],inactive
CC1(C)S[C@H]2[C@H](NC(=O)[C@@H](N)c3ccc(O)cc3)C(=O)N2[C@@H]1C(=O)O,Potency,[8],inactive
same,Potency,[3],inactive
CCN(CC)CCOc1ccc(C(=C(Cl)c2ccccc2)c2ccccc2)cc1,Potency,[8],inactive
same,Potency,[3],inactive
COc1cccc(-c2cc(=O)c3ccccc3o2)c1N,Potency,[8],inactive
same,Potency,[3],inactive
COc1cc(N2CCC(N3CCN(C)CC3)CC2)ccc1Nc1ncnc(Nc2ccccc2S(=O)(=O)C(C)C)n1,Potency,[8],10.3 µM (active)
same,Potency,[3],5.9 µM (active) and 9.2 µM (active)
O=C(Nc1cc(Cl)cc2c1[nH]c1cnccc12)c1cccnc1,Potency,[2],inactive
same,Potency,[8],inactive
same,Potency,[3],inactive
Nc1ncnc2ccccc12,Potency,[8],inactive
same,Potency,[3],inactive
CC[C@H]1OC(=O)[C@H](C)[C@@H](O[C@H]2C[C@@](C)(OC)[C@@H](O)[C@H](C)O2)[C@H](C)[C@@H](O[C@@H]2O[C@H](C)C[C@H](N(C)C)[C@@H]2O)[C@](C)(O)C[C@@H](C)CN(C)[C@H](C)[C@@H](O)[C@]1(C)O,Potency,[8],inactive
same,Potency,[3],inactive
Cc1ccc([C@@H]2O[C@H](CO)[C@@H](O)[C@H](O)[C@@H]2O)cc1Cc1ccc(-c2ccc(F)cc2)s1,Potency,[8],inactive
same,Potency,[3],inactive
COc1ccc(-c2coc3cc(O)cc(O)c3c2=O)cc1,Potency,[8],inactive
same,Potency,[3],inactive
O=C(CCCCCCC(=O)Nc1ccccc1)NO,IC50 (viability decrease),[7],3.4 µM (active)
same,Potency,[3],4.61 µM (active) and 3.66 µM (active) and 6.62 µM (active)
COc1ccc(-c2nc(N3CCOCC3)c3sc(CN(C)c4ncc(C(=O)NO)cn4)cc3n2)cn1,Potency,[8],0.164 µM (active)
same,Potency,[3],20.9 nM (active) and 231 nM (active)
CNC(=O)c1ccc2cc(C3(O)CCn4cncc43)ccc2c1 (centres undefined),Potency,[8],inactive
same,Potency,[3],inactive
CN(C)Cc1ccc(-c2nc3cccc4c3n2CCNC4=O)cc1,IC50 (viability decrease),[7],23.5 µM (active)
same,Potency,[3],inactive
Nc1ncnc2c1ncn2[C@@H]1O[C@H](CO)C[C@@H]1O,Potency,[8],inactive
O=c1ccn([C@@H]2O[C@H](CO)[C@H](O)[C@H]2O)c(=O)[nH]1,Potency,[8],inactive
same,Potency,[3],inactive
CN(C)CCC=C1c2ccccc2COc2ccc(CC(=O)O)cc21,Potency,[8],inactive
same,Potency,[3],inactive
CCOC1OC(=O)C[C@H]1NC(=O)[C@@H]1CCCN1C(=O)[C@@H](NC(=O)c1ccc(N)c(Cl)c1)C(C)(C)C (some centres undefined),Potency,[8],inactive
same,Potency,[3],inactive
O=C(O)c1ccc(-c2c[nH]c3ncc(-c4ccccc4)cc23)cc1C1CCCC1,Potency,[8],inactive
same,Potency,[3],inactive and 3.66 µM (active)
O=C(Nc1c(Cl)cncc1Cl)c1ccc(OC(F)F)c(OCC2CC2)c1,Potency,[8],inactive
same,Potency,[3],inactive
CCCCCCCCCCCC1=C(O)C(=O)C=C(O)C1=O,Potency,[8],inactive
same,Potency,[3],inactive
O=c1cc(CN2CCOCC2)occ1OCCCCCSc1ccnc2cc(C(F)(F)F)ccc12,Potency,[2],inactive
same,Potency,[3],10.3 µM (active)
O=c1c(-c2ccc(O)cc2)coc2cc(O[C@@H]3O[C@H](CO)[C@H](O)[C@H](O)[C@H]3O)ccc12,Potency,[8],inactive
same,Potency,[3],inactive
Cc1nc(N)sc1-c1ccnc(Nc2ccc(N3CCOCC3)cc2)n1,IC50 (viability decrease),[7],5.9 µM (active)
same,Potency,[8],1.46 µM (active)
same,Potency,[3],5.26 µM (active) and 1.16 µM (active)
Cc1ccc(F)c(NC(=O)Nc2ccc(-c3cccc4[nH]nc(N)c34)cc2)c1,IC50 (viability decrease),[7],26.4 µM (active)
same,Potency,[3],23.5 µM (active)
Cc1ccc(Nc2cc(-c3cccc(N4C(=O)c5ccccc5C4=O)c3)ncn2)cc1NS(C)(=O)=O,Potency,[8],inactive
same,Potency,[3],inactive
O=c1c(O)c(-c2ccc(O)cc2)oc2cc(O)cc(O)c12,Potency,[8],inactive
same,Potency,[3],inactive
CCC(=O)NC[C@H](Cc1ccc(OCCc2nc(-c3ccccc3)oc2C)cc1)NC(C)=CC(=O)c1ccc(C(F)(F)F)cc1,Potency,[8],inactive
same,Potency,[3],inactive
Nc1nc(F)nc2c1ncn2[C@@H]1O[C@H](COP(=O)(O)O)[C@@H](O)[C@H]1O,Potency,[8],inactive
same,Potency,[3],inactive
O=c1cc(-c2cccc3c2Sc2ccccc2S3)oc(N2CCOCC2)c1,Potency,[8],inactive
same,Potency,[3],inactive
Nc1ncnc2c1ncn2[C@@H]1O[C@@H](CO)[C@H](O)[C@H]1O,Potency,[8],inactive
same,Potency,[3],inactive
COc1cc2c(cc1OC)CN(CCc1ccc(NC(=O)c3cc(OC)c(OC)cc3NC(=O)c3cnc4ccccc4c3)cc1)CC2,Potency,[8],inactive
same,Potency,[3],inactive
CC[C@@H]1C=C(C)C[C@H](C)C[C@H](OC)[C@H]2O[C@@](O)(C(=O)C(=O)N3CCCC[C@@H]3C(=O)O[C@H](C(C)=C[C@@H]3CC[C@H](Cl)[C@H](OC)C3)[C@H](C)[C@@H](O)CC1=O)[C@H](C)C[C@H]2OC,Potency,[8],inactive
same,Potency,[3],inactive
COc1cccc([C@@H](C)NCCCc2ccccc2Cl)c1,Potency,[8],inactive
same,Potency,[3],inactive
CCOC(=O)C1=C(N)Oc2ccc(Br)cc2C1C(C#N)C(=O)OCC (centres undefined),Potency,[8],inactive
same,Potency,[3],inactive

# Reference: PubChem BioAssay (NCATS)
